Shiga toxin inh = blocks Shiga toxin action in Vero cells; Vero cells, Shiga toxin protein synthesis inhibition reporter; inhibition, % at 38.7 µM; 290,000 compounds, 9.2% hits; in the data active means inhibition mostly above about 28%, no sharp cut-off; inactive means mostly below about 43%; further: 0% is about no effect
RE007 growth inh = less growth of the S. pombe RE007 Vpr strain; S. pombe RE007 Vpr strain, BacTiter-Glo ATP luminescence, 24 h; Potency, µM (titrated, usually from 92.2 µM), for the others: top-dose activity change, negative = less growth, hits mostly inhibitors; 360,000 compounds, 0.21% hits; active means well fitted falling curve with a large enough effect; further: potency means the concentration at half of the fitted maximal effect; on the % scale 0 is the no-effect control and ±100 the full control effect; nearly all actives have a fitted effect of over 50% in size
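Fission yeast RE007 carrying one integrated HIV-1 vpr copy, seeded at OD 0.01 in PMG+AL medium with 23 nL pinned compound. Grown 24 h at 30 degrees; viability read by BacTiter-Glo luminescence after 5 min.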
TbPYK inhibitor = blocks Trypanosoma brucei pyruvate kinase; Potency, µM (top dose mostly 76.8 µM), for inactives: at the top dose activity, negative = inhibition, usual class: inhibitors; 410,000 compounds, 0.12% hits; TbPYK enzyme, Kinase-Glo Plus ATP luminescence, 45 min; AID 624173; Q57TT1; further: potency means the concentration at half of the fitted maximal effect; on the % scale 0 is the no-effect control and ±100 the full control effect; nearly all actives have a fitted effect of over 50% in size
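In this concentration-response screen, enzyme-free wells defined baseline while DMSO plates tracked drift. Each reaction combined TbPYK, substrate, compound and 130 uM ADP for 45 min at room temperature. Kinase-Glo Plus luminescence gave the signal.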
LmPK inh = inhibitors of Leishmania mexicana pyruvate kinase; purified LmPK, Kinase-Glo ATP luminescence, 1 h; Potency, µM (titrated, usually from 57.5 µM), inactives show at the top dose activity change, negative = inhibition, usual class: inhibitors; 290,000 compounds, 0.37% hits; AID 1721; further: potency means the concentration at half of the fitted maximal effect; on the % scale 0 is the no-effect control and ±100 the full control effect
Target sequence (Q27686 whole entry, looked up): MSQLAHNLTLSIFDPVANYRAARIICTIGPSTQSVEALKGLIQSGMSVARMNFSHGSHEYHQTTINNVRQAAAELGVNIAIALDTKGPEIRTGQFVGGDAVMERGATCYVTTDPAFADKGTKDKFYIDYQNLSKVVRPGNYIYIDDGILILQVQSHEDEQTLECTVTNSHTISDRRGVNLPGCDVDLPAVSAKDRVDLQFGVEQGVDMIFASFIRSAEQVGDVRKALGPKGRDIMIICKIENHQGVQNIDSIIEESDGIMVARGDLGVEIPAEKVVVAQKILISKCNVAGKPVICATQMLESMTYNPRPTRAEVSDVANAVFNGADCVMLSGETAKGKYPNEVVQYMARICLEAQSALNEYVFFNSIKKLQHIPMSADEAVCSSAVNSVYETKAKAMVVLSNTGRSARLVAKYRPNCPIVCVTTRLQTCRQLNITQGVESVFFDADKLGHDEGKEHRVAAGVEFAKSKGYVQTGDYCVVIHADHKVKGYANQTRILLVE
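Purified LmPK (0.1 nM) with 0.5 mM PEP and 0.1 mM ADP in imidazole buffer pH 7.2 with MgCl2/KCl, 1 h at room temperature. ATP formed was read by luciferase luminescence and normalized to no-enzyme and uninhibited controls.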
Cycloheximide cs = counter-screen for Shiga toxin inhibitors: cycloheximide protein synthesis inhibition; cell reporter, cycloheximide protein synthesis inhibition counterscreen; max response, %; 300,000 compounds, 12% hits; AID 2314; in the data active means max response mostly above about 13%, no sharp cut-off; inactive means mostly below about 14%; further: read at 38.3 µM for the half of the compounds with a filed dose; 0% is about no effect
Giardia FBPA inh = Giardia lamblia aldolase inhibition. 290,000 compounds, 0.71% hits. Potency, µM (top dose mostly 59.6 µM), inactives show at the highest dose activity, negative = inhibition, actives largely listed as inhibitors. purified Giardia FBPA; further: potency means the concentration at half of the fitted maximal effect; on the % scale 0 is the no-effect control and ±100 the full control effect; nearly all actives have a fitted effect of over 55% in size
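Giardia FBPA (40 nM reagent) was preincubated 10 min at RT with compound (up to 57.5 uM final), then substrate plus GAPDH/TPI/NAD/arsenate coupling system with diaphorase/resazurin was added; resorufin fluorescence (525/598 nm) was read after 20 min.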
An asterisk follows results filed as active; [ ] = dose if it differs, or a comment. Only a selection was taken, and hits are over-represented in it overall. Unless noted, the call rests on the fitted dose curve; in most records, active means well fitted curve in the direction sought with a large enough effect; inconclusive means small, poorly fitted or top-dose-only effect, or another doubt; inactive means no such curve, though single readings can be large; an effect the other way counts as inactive or inconclusive.

How did Cc1noc(Cn2c(=O)c3ccccc3n(CC(=O)Nc3ccc(C(C)C)cc3)c2=O)n1 do in these assays?
TbPYK inhibitor: 2.3%

How did O=C(Nc1ccccc1F)Nc1ccccc1OC(F)F do in these assays?
Shiga toxin inh: 31.2; RE007 growth inh: -6.7%; TbPYK inhibitor: 0.5%; LmPK inh: -5.3%; Cycloheximide cs: 24.7*; Giardia FBPA inh: -8.6%

Results for Cc1ccccc1-c1nc(-c2ccc(NC(=O)c3ccc4c(c3)OCO4)cc2)no1 ?
Shiga toxin inh: 80.8*; RE007 growth inh: 13.3%[3.69 µM]; LmPK inh: -15.9%; Cycloheximide cs: 38.3*; Giardia FBPA inh: -1.5%

How did N#CC(C(=S)Nc1ccccc1)c1nc2ccccc2[nH]1 (configuration not stated) do in these assays?
Shiga toxin inh: 24.7; RE007 growth inh: -9.7%; TbPYK inhibitor: -9.9%; LmPK inh: -1.1%; Cycloheximide cs: 18.7*; Giardia FBPA inh: -2.1%

Results for O=C(Nc1nc2ccccc2s1)c1cc(-c2ccco2)nc2ccccc12 ?
Shiga toxin inh: 60.4*; RE007 growth inh: -8.5%; TbPYK inhibitor: -6.4%; LmPK inh: 0.6%; Cycloheximide cs: 49.6*; Giardia FBPA inh: 2.4%

What do the screens show for `O=C(CC(Nc1ccc(F)cc1)C(=O)OCC(=O)c1cccs1)c1ccccc1` (configuration not stated)?
Shiga toxin inh: 24.3; RE007 growth inh: inconclusive; TbPYK inhibitor: 3.7%; LmPK inh: 1.2%; Cycloheximide cs: 16.0*; Giardia FBPA inh: -0.6%

Results for COc1ccc(C2=NOC(CNC(N)=S)C2)cc1 (configuration not stated) ?
Shiga toxin inh: 57.2*; RE007 growth inh: -7.9%; TbPYK inhibitor: 0.3%; LmPK inh: -2.5%; Cycloheximide cs: 35.8*; Giardia FBPA inh: -0.1%

Results for CC(=O)Nc1ccc(OC(=O)c2ccco2)cc1 ?
Shiga toxin inh: 10.0; RE007 growth inh: -8.5%; TbPYK inhibitor: 0.6%; LmPK inh: 4.6%; Cycloheximide cs: 2.7; Giardia FBPA inh: -1.1%

What do the screens show for `C(=N\Nc1ccccn1)/c1ccc(N2CCOCC2)cc1`?
Shiga toxin inh: 71.2; RE007 growth inh: -21.6%; TbPYK inhibitor: -7.5%; LmPK inh: inconclusive; Cycloheximide cs: 47.2*; Giardia FBPA inh: 0.0%

What do the screens show for `O=C(CSc1nnc(-c2ccc(F)cc2)o1)c1ccc2c(c1)OCCO2`?
Shiga toxin inh: 9.7; RE007 growth inh: -15.3%; TbPYK inhibitor: 2.0%; LmPK inh: 0.0%; Cycloheximide cs: 18.2*; Giardia FBPA inh: 4.2%

What do the screens show for `CC(C)(O)C#Cc1ccc(CN2CCCC(CO)(Cc3cccc(Cl)c3)C2)cc1` (configuration not stated)?
Shiga toxin inh: 27.6; RE007 growth inh: -12.4%; TbPYK inhibitor: -1.4%; LmPK inh: 0.5%; Cycloheximide cs: -1.2; Giardia FBPA inh: 1.4%

How did Cc1ccnc(NC(=O)c2c(O)c3ccccc3n(C)c2=O)c1 do in these assays?
Shiga toxin inh: 71.2*; LmPK inh: 3.4%; Cycloheximide cs: 50.6*; Giardia FBPA inh: 1.5%

What do the screens show for `Cc1ccc2nc(Nc3cccc(C(F)(F)F)c3)c3nnnn3c2c1`?
TbPYK inhibitor: 3.4%

Results for CC(=O)NC(CCc1ccc(Cl)c(Cl)c1)c1cccc(O)c(=O)c1 (configuration not stated) ?
RE007 growth inh: inconclusive; TbPYK inhibitor: -3.0%

Results for O=C(CSc1nnc(-c2ccccc2Cl)o1)Nc1ccc2c(c1)OCCO2 ?
Shiga toxin inh: 12.7; RE007 growth inh: -11.4%; TbPYK inhibitor: -7.2%; LmPK inh: -0.2%; Cycloheximide cs: 13.8; Giardia FBPA inh: -5.2%

Results for O=C(Nc1nc2c(F)cc(F)cc2s1)c1ccccn1 ?
Shiga toxin inh: 95.1*; RE007 growth inh: inconclusive; TbPYK inhibitor: -17.5%; LmPK inh: inconclusive; Cycloheximide cs: 34.9*; Giardia FBPA inh: -4.1%

What do the screens show for `COc1ccc(NC(=O)c2ccc3c(c2)OCCO3)cc1OC`?
Shiga toxin inh: 62.1*; RE007 growth inh: -14.7%; TbPYK inhibitor: 0.0%; LmPK inh: -22.7%; Cycloheximide cs: 21.7*; Giardia FBPA inh: -0.8%

What do the screens show for `CCCOc1ccccc1C1C(C(=O)Nc2ccccc2)=C(C)Nc2nnnn21` (configuration not stated)?
TbPYK inhibitor: -2.4%

How did Cc1ccc(C)c(OCc2cc(C(=O)N3CCN(C4CCCCC4)CC3)no2)c1 do in these assays?
RE007 growth inh: -6.6%; TbPYK inhibitor: 0.8%

Results for COc1ccc(NC(=O)COC(=O)/C=C/C(=O)OCC(=O)Nc2ccc(OC)c(Cl)c2)cc1Cl ?
Shiga toxin inh: 10.2; TbPYK inhibitor: -16.8%; LmPK inh: 0.8%; Cycloheximide cs: 6.0; Giardia FBPA inh: 0.0%

What do the screens show for `COc1cccc(/C=C/C(=O)Nc2ccc3nc(N4CCN(C)CC4)cc(C)c3c2)c1OC`?
TbPYK inhibitor: -2.8%

How did Cc1cc(Br)ccc1NC(=S)NCCc1ccccc1 do in these assays?
Shiga toxin inh: 6.3; RE007 growth inh: -3.1%; TbPYK inhibitor: -3.7%; LmPK inh: 0.2%; Cycloheximide cs: 10.1

How did O=S(=O)(c1cnc[nH]1)N1CCN(C(c2ccc(F)cc2)c2ccc(F)cc2)CC1 do in these assays?
Shiga toxin inh: -0.8; RE007 growth inh: -1.8%; TbPYK inhibitor: 5.5%; LmPK inh: -0.5%; Cycloheximide cs: -3.9

Results for CCCOc1ccc(CNC(=O)c2oc3ccc4c(c3c2C)C(=O)CC(C)(CC)O4)cc1 (configuration not stated) ?
TbPYK inhibitor: 1.9%

Results for CCC(C)C1Nc2ccc(C(=O)NCCc3ccc(OC)c(OC)c3)cc2NC1=O (configuration not stated) ?
Shiga toxin inh: -4.7; RE007 growth inh: -18.2%; TbPYK inhibitor: -1.8%; LmPK inh: -7.0%; Cycloheximide cs: -5.5; Giardia FBPA inh: -2.6%

Results for O=C(Nc1ccc(Oc2ccccc2)cc1)C1CC1 ?
Shiga toxin inh: 71.1*; RE007 growth inh: 6.1%; TbPYK inhibitor: -2.7%; LmPK inh: 0.5%; Cycloheximide cs: 20.6; Giardia FBPA inh: -0.2%

What do the screens show for `Cc1ccccc1C(=O)c1cccn1CC(=O)NCCCN1CC(C)CC(C)C1` (configuration not stated)?
Shiga toxin inh: -8.9; RE007 growth inh: 0.3%; TbPYK inhibitor: -6.6%; LmPK inh: -0.6%; Cycloheximide cs: -3.3; Giardia FBPA inh: 2.0%

Results for O=C(/C=C\Nc1ccc(S(=O)(=O)Nc2ncccn2)cc1)c1cccc2ccccc12 ?
Shiga toxin inh: 27.5; RE007 growth inh: 43.8%; TbPYK inhibitor: 5.2%; LmPK inh: 8.4%; Cycloheximide cs: -1.7; Giardia FBPA inh: -0.1%

Results for CC(C)(C)C(=O)Nc1ccc(C(=O)NNC(=O)c2ccccc2)cc1 ?
Shiga toxin inh: 78.0*; RE007 growth inh: 8.0%; TbPYK inhibitor: 1.9%; LmPK inh: 0.1%; Cycloheximide cs: 31.3*; Giardia FBPA inh: 5.0%

Results for CCOc1ccc(NC(=O)CCN2C(=O)c3cccc([N+](=O)[O-])c3C2=O)cc1 ?
Shiga toxin inh: -6.9; RE007 growth inh: 9.0%; TbPYK inhibitor: 0.8%; LmPK inh: -17.7%; Cycloheximide cs: -2.1; Giardia FBPA inh: 6.3%

Results for Cc1ccc(C(=O)C[n+]2ccccc2)cc1 ?
Shiga toxin inh: 35.9*; RE007 growth inh: 9.7%; TbPYK inhibitor: -11.8%; LmPK inh: -1.9%; Cycloheximide cs: 24.6*; Giardia FBPA inh: -0.7%

How did O=C(/C=N/O)Nc1ccc2sc3ccccc3c2c1 do in these assays?
Shiga toxin inh: 70.7*; RE007 growth inh: 36.6%; TbPYK inhibitor: 0.4%; LmPK inh: 1.2%; Cycloheximide cs: 53.8*; Giardia FBPA inh: -29.4%
